This passage reports Potency and activity change, negative = inhibition results from PubChem BioAssay (Tox21).

SMILES strings stand for the structures. Records with an inconclusive call do not appear. A call without a number means that no potency is given here. Active and inactive are the calls of the source. Calls follow the shape of the full dose curve.

Acetylcholinesterase (Homo sapiens), sequence (P22303 whole entry, looked up): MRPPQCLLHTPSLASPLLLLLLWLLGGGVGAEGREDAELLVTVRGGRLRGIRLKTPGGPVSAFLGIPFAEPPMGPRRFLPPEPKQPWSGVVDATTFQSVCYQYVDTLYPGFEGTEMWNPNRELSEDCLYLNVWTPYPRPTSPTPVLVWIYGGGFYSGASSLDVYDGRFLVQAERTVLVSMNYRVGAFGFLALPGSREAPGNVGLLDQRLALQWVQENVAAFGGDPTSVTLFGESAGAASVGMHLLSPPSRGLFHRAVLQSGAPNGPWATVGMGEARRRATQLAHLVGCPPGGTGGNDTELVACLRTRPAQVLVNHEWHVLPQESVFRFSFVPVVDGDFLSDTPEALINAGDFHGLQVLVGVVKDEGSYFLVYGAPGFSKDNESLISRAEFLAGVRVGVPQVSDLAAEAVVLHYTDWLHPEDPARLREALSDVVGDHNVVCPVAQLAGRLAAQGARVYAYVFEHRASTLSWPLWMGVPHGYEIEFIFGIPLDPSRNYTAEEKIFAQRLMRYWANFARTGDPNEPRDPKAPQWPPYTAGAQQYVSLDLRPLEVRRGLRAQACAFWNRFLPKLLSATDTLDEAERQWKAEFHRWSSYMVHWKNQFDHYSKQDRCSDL

The target in the test is Acetylcholinesterase (Homo sapiens) (UniProt P22303). In words: Acetylcholinesterase (AChE) small molecule antagonists: fluorescence cell-based qHTS assay (AID 1347398). Also: nearly all actives have a fitted effect of over 50% in size. The settings on record: SH-SY5Y cells; Potency: AChE activity; outcome: AChE activity; series mostly up to 115 µM. In outline:
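SH-SY5Y cells (2000/well), attached overnight, incubated with compound 30 min at 37 C. Acetylthiocholine plus Thiolite Green then added for 40 min at room temperature. Thiocholine fluorescence (Ex/Em 490/520 nm) reports cellular AChE activity.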
On the technique in general: qHTS replaces the single test concentration by a dilution series.
Take `C#C[C@]1(O)CC[C@H]2[C@@H]3CCC4=Cc5oncc5C[C@]4(C)[C@H]3CC[C@@]21C`: the Potency entry is “inactive”.
`CC(=O)Nc1ccc(/C=N/NC(N)=S)cc1`: the Potency result was “inactive”.
`CC(C)=CCCC(C)CCO` (stereo not given): the Potency result was “inactive”.
Still for that read-out and setting: with `CC(C)(CCC(=O)O)C(=O)O` the entry was “inactive”.
Still for that read-out and setting: next, `CCCCOC(=O)CCS`: “inactive”.
For the compound `O=C(O)Cc1cccc(-c2cc(CCCCCCc3ccc(O[C@H]4O[C@H](CO)[C@@H](O)[C@H](O)[C@@H]4O)c(-c4cccc(CC(=O)O)c4)c3)ccc2O[C@H]2O[C@H](CO)[C@@H](O)[C@H](O)[C@@H]2O)c1`, the activity change, negative = inhibition is 5.75% [at 0.439 µM] (inactive).
For the compound `Cc1cc(O)c(Cl)cc1C`, the Potency entry was “inactive”.
Take `O=C(O)CN(CCN(CC(=O)O)CC(=O)O)CCN(CC(=O)O)CC(=O)O`: the activity change, negative = inhibition is 7.05% [at 23.8 µM] (inactive).
With `CCOC(=O)C(O)c1ccccc1` (stereo not given), the Potency result was “inactive”.
Same read-out and setting: with `NCCNC(=O)c1ccc(Cl)cn1` the entry was “inactive”; with `CCn1c2ccccc2c2cc([N+](=O)[O-])ccc21`, “inactive”.
Turning to `COC(=O)C1CCC(C(=O)OC)CC1` (stereo not given), the Potency entry is “inactive”.
Still for that read-out and setting: with `O=C1NCN(c2ccccc2)C12CCN(CCCC(c1ccc(F)cc1)c1ccc(F)cc1)CC2` the entry was “inactive”; with `COc1ccc(S(=O)(=O)N2C(=O)[C@@](c3ccccc3OC)(N3C[C@H](O)C[C@H]3C(=O)N(C)C)c3cc(Cl)ccc32)c(OC)c1`, “inactive”.
In the case of `CN(C)CCOC(C)(c1ccccc1)c1ccccn1` (stereo not given), the Potency entry was “inactive”.
As for `CCCCCCCCCC=O`, the Potency entry is “inactive”.
For the compound `CC1=CC[C@H](C(C)C)C=C1`, the Potency result was “inactive”.
For `O=S(=O)(O)c1cccc(S(=O)(=O)O)c1`, the Potency entry is “inactive”.
Consider `Nc1cc(S(=O)(=O)O)ccc1S(=O)(=O)O`, for which the Potency result is “inactive”.
With `CC(C)(Oc1ccc(Cl)cc1)C(=O)OCCCOC(=O)C(C)(C)Oc1ccc(Cl)cc1`, the Potency entry was “inactive”.
Still for that read-out and setting: with `O=C1CC(c2ccc(Cl)cc2)CC(=O)N1` the entry was “inactive”.
Regarding `COC(=O)c1c(Cl)c(Cl)c(C(=O)OC)c(Cl)c1Cl`, the Potency entry is “inactive”.
Still for that read-out and setting: with `C[C@]12CC[C@H]3[C@@H](CCC4=CC(=O)CC[C@@]43C)[C@@H]1CC[C@@H]2C(=O)CO` the entry was “inactive”; with `c1ccc(CNc2ncnc3c2ncn3C2CCCCO2)cc1` (stereo not given), “inactive”; with `C=CCOCC(CO)(COCC=C)COCC=C`, “inactive”.
Consider `CC(=O)NCCO`, for which the Potency result was “inactive”.
Take `Oc1ccc(OCc2ccccc2)cc1`: the Potency entry is “inactive”.
On the same count and under the same terms, next, `CC(C)(CO)CO`: “inactive”; `N[C@@H](Cc1c[nH]c2ccc(O)cc12)C(=O)O`: “inactive”; `CC(C)OCC1CO1` (stereo not given): “inactive”.
Same read-out and setting: next, `CCCCC(CC)C(=O)OCCOCCOCCOCCOC(=O)C(CC)CCCC` (stereo not given): “inactive”; `CCN(CC)C(=O)C1CN2CCc3cc(OC)c(OC)cc3C2CC1OC(C)=O` (stereo not given): “inactive”; `CC(C)N1C(=O)c2ccccc2C1=O`: “inactive”.
On the same count and under the same terms, next, `O=C1OC2(c3ccc(O)cc3Oc3cc(O)ccc32)c2ccc(N=C=S)cc21`: “inactive”.
Consider `CCC(=O)c1ccc(O)cc1`, for which the Potency result is “inactive”.
The same measure, in the same setting: next, `CCCOCCO`: “inactive”; `CCOC(=O)c1cc(=O)c2c(OCC(COc3cccc4oc(C(=O)OCC)cc(=O)c34)OC(=O)[C@@H](N)CCCCN)cccc2o1`: “inactive”; `O=C=NC1CCC(CC2CCC(N=C=O)CC2)CC1` (stereo not given): “inactive”.
With `Cc1cc(C)n(CO)n1`, the Potency result is “inactive”.
As for `O=C(O)CCC(=O)OC[C@@H](NC(=O)C(Cl)Cl)[C@H](O)c1ccc([N+](=O)[O-])cc1`, the Potency result is “inactive”.
